Compounds without any hit were thinned out: in the full panel of roughly 79,000, 15% have a hit. No stated cut-off is given here; in the data, active means growth inhibition above about 70%; inactive means the rest. Where a SMILES comes first, the peptide text is derived from it.
Assays:
[1] = NCI Yeast Anticancer Drug Screen. Data for the rad50 strain (AID 155);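 further: 0% = growth of vehicle-only cultures of the same strain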; details: S. cerevisiae rad50 strain growth inhibition; at 50.0 µM; active compounds read high
Method in brief: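 Relative growth inhibition (compound vs vehicle) was measured in yeast with a defined repair-gene alteration.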

[2] = NCI Yeast Anticancer Drug Screen. Data for the mec2-1 strain (AID 157); details: S. cerevisiae mec2-1 strain, at 50.0 µM, active compounds read high
Method in brief: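 Growth inhibition is read against vehicle-treated controls after compound exposure of the mec2-1 yeast strain, which is defective in DNA damage repair or cell cycle control.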

[3] = NCI Yeast Anticancer Drug Screen. Data for the sgs1 mgt1 strain (AID 161);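 further: 0% = growth of cultures given vehicle only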; details: S. cerevisiae sgs1 mgt1 strain, at 50.0 µM, active compounds read high
Method in brief: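 Growth of a repair-deficient yeast mutant was monitored after compound treatment and expressed as inhibition relative to vehicle-treated cultures.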

[4] = NCI Yeast Anticancer Drug Screen. Data for the cln2 rad14 strain (AID 165);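 further: 0% = growth equal to vehicle treated cultures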; details: S. cerevisiae cln2 rad14 strain, at 50.0 µM, active compounds read high
Method in brief: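 Growth inhibition, relative to vehicle-treated controls, is the read-out. The test organism is a yeast strain with defined genetic alterations, cln2 rad14.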

[5] = NCI Yeast Anticancer Drug Screen. Data for the bub3 strain (AID 167); details: S. cerevisiae bub3 mutant strain, at 50.0 µM, active compounds read high
Method in brief: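 Screening used yeast with an engineered genetic alteration affecting cell cycle control. Compound-exposed cultures were compared with vehicle cultures, and reduced growth was taken as inhibition.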

[6] = NCI Yeast Anticancer Drug Screen. Data for the mlh1 rad18 strain (AID 175); details: S. cerevisiae mlh1 rad18 strain growth inhibition; at 50.0 µM; active compounds read high
Method in brief: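 Cells of a genetically altered yeast strain, deficient in DNA damage repair, were treated with compound. Their growth was then compared with that of vehicle-treated cultures to give inhibition.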

Measured: growth inhibition

COc1cc(OC)c2c3c(OC)cc(OC)c4c(=O)c(O)c(C[C@@H](C)O)c(c5c(C[C@@H](C)O)c(O)c(=O)c1c25)c43
inactive: [1] 66.8% | [2] 46.4% | [3] 37% | [4] -4.45% | [5] 34.4% | [6] 54.9%

O=c1[nH]cc(SSc2c[nH]c(=O)[nH]c2=O)c(=O)[nH]1
inactive: [1] 13.4% | [2] 15.7% | [3] 4.2% | [4] -25.3% | [5] 29.9% | [6] 12.9%

CCOC(=O)C(C)(C)c1cn(C)c2ccccc12
inactive: [1] -7.05% | [2] -9.9% | [3] -2.7% | [4] -4.8% | [5] -6.55% | [6] 7.4%

CCCCCCCC/C=C\CCCCCCCC(=O)N(CCOC(=O)CCC(=O)OCCN(C(=O)CCCCCCC/C=C\CCCCCCCC)C1CCCCC1)C1CCCCC1
inactive: [1] -5.15% | [2] -9.25% | [3] -17.4% | [4] -3.2% | [5] -4.25% | [6] 16.8%

C[n+]1nc2ccccc2c(=Nc2ccccc2[N+](=O)[O-])[n-]1
inactive: [1] 10.3% | [2] -2.35% | [3] 22.7% | [4] 14.1% | [5] 8.5% | [6] -1.65%

CCSc1nc(C)c(C)c(=O)[nH]1
inactive: [1] 14.2% | [2] -10.9% | [3] 22.4% | [4] 16% | [5] 21.8% | [6] 12.8%

C=C(Cl)COc1ccc(-c2ccccc2)cc1
inactive: [1] 28.4% | [2] 6.9% | [3] 16.5% | [4] -2.7% | [5] -8.55% | [6] 1.2%

C=CCCCCCCCCCOC=O
inactive: [1] -12.1% | [2] -5.2% | [3] 1.25% | [4] -19.8% | [5] 34.3% | [6] 3.2%

CCOc1cn(C2CC(O)C(CO)O2)c(=O)[nH]c1=O (stereo not given)
inactive: [1] -1.35% | [2] 7.75% | [3] -6.95% | [4] -10.9% | [5] -16.2% | [6] 23.6%

c1ccc2nc3c(nc2c1)sc1nc2ccccc2n13
inactive: [1] 9.65% | [2] 3.4% | [3] -11.9% | [4] 10.9% | [5] 8.3% | [6] 17.1%

CCC(CCC(C)C)(SCC(N)=O)C(=O)O (stereo not given)
inactive: [1] -4.75% | [2] -5.15% | [3] -26% | [4] -39.3% | [5] 0.2% | [6] -38%

Nc1cccc(S(N)(=O)=O)c1
inactive: [1] 10.4% | [2] -5.65% | [3] -0.85% | [4] -40% | [5] 12.2% | [6] 1.4%

CC(CCCSC(=N)N)SC(=N)N (stereo not given)
inactive: [1] 4.9% | [2] -3.5% | [3] -0.3% | [4] 24.2% | [5] -2.2% | [6] 12.6%

CC(OC1CC(=O)CC2C(=O)C=CC(=O)C12)c1ccccc1 (stereo not given)
inactive: [1] 25.1% | [2] 21.8% | [3] 26.3% | [4] 20.6% | [5] 28.4% | [6] 26.3%

Nc1cccc2c(O)cc(S(=O)(=O)O)cc12
inactive: [1] -1.35% | [2] -19.2% | [3] 7.6% | [4] -10.7% | [5] -0.4% | [6] 21.6%

Cn1nnc(/C(N)=N/N=C/c2ccccc2)n1
inactive: [1] 1.95% | [2] -10.8% | [3] -1.55% | [4] -22.2% | [5] -12.6% | [6] -15.4%

O=C1C(=O)N(c2ccc(Cl)cc2Cl)C(=O)C(=O)C1c1nc2ccccc2s1
inactive: [1] 43.1% | [2] 29.7% | [3] 4% | [4] 24.2% | [5] 25.6% | [6] 29%

COc1ccccc1C(=O)N(C)c1ccc(Cl)c(C(=O)OC(C)C)c1
inactive: [1] 30.9% | [2] 24.7% | [3] 46.4% | [4] 37.7% | [5] 44.5% | [6] 6.85%

CCOc1ccc(C(C)c2cc3c(cc2OC)OCO3)cc1 (stereo not given)
inactive: [1] 20.7% | [2] 2.3% | [3] 20.8% | [4] -1.55% | [5] 27.5% | [6] 11.8%

COC(=O)c1nc(N)nc(C(=O)OC)c1C(=O)c1cccs1
inactive: [1] -2.55% | [2] -9.05% | [3] -28.9% | [4] -24.8% | [5] -43% | [6] -20.9%

NC(=O)C(CNCc1ccccc1)NCc1ccccc1 (stereo not given)
inactive: [1] -1.5% | [2] 14.2% | [3] 3.1% | [4] -8.5% | [5] 3.6% | [6] -11.4%

CNC(=S)SSSC(=S)NC
inactive: [1] 13.1% | [2] -1.9% | [3] 1.8% | [4] 2.55% | [5] -10.3% | [6] 5.55%

CC(C)(C)c1cc(Nc2c([N+](=O)[O-])cc([N+](=O)[O-])cc2[N+](=O)[O-])cc(C(C)(C)C)c1O
inactive: [1] -17.7% | [2] 10.4% | [3] 2.65% | [4] 20.4% | [5] -5.4% | [6] 0.45%

CCN(CC)CCCC(C)Nc1cc(C)c2nc(C)cc(C)c2c1C (stereo not given)
inactive: [1] -22.1% | [2] 9.45% | [3] 17% | [4] -13% | [5] 3.4% | [6] -18.6%

C[N+](C)(C)C1CCC1
inactive: [1] -2.4% | [2] -4.75% | [3] -1.75% | [4] 8.35% | [5] -15.1% | [6] 5.7%

O=C(Cc1ccc2cc3c(cc2c1)OCO3)NCCc1ccc2c(c1)OCO2
inactive: [1] 30.4% | [2] -8.4% | [3] 25.8% | [4] -11.2% | [5] -1.25% | [6] 8.8%

NC(=O)NC(=O)C1C2CC3OC(=O)C1C3C2 (stereo not given)
inactive: [1] 13.6% | [2] -4.35% | [3] -3.2% | [4] -37.9% | [5] 2.45% | [6] 20.9%

CC(=O)Oc1ccc2c(c1)C(=O)CCCCCC(=O)O2
inactive: [1] 19.2% | [2] 4.2% | [3] 6.85% | [4] -0.25% | [5] -2.4% | [6] -10.8%

CC(C)OC(=S)Nc1ccc(Cl)c(COC(C)(C)C)c1
inactive: [1] -5.8% | [2] -16.2% | [3] -4.65% | [4] 7.6% | [5] -10.1% | [6] -7.4%

CCOc1cccc(C=Nc2ccccc2SSc2ccccc2N=Cc2cccc(OCC)c2O)c1O
inactive: [1] 42.2% | [2] 18.6% | [3] 61.5% | [4] 2.85% | [5] 68.6% | [6] 68.5%

C/C(N=NS(=O)(=O)c1c(C)cc(C)cc1C)=C1\C=CC=CN1O
inactive: [1] -26.4% | [2] -10.2% | [3] -8.25% | [4] -6.95% | [5] 4.15% | [6] -18.8%

O=C(CCC(=O)C1Cc2ccccc2C1=O)Nc1cccc(C(F)(F)F)c1 (stereo not given)
inactive: [1] -38.8% | [2] -42% | [3] -18.8% | [4] -1.5% | [5] -22.9% | [6] -30.7%

O=C(O)c1c[nH]c2ccc([N+](=O)[O-])cc2c1=O
inactive: [1] -21% | [2] -12.8% | [3] -11.9% | [4] 11.7% | [5] -14% | [6] -7.95%

N#CC(NC12CC3CC(CC(C3)C1)C2)c1ccccc1C(F)(F)F (stereo not given)
inactive: [1] -18.6% | [2] 7.3% | [3] -30.9% | [4] 10.4% | [5] -30.1% | [6] -12.9%

CSc1n[nH]c(NC(=O)c2ccccc2Br)n1
inactive: [1] 4.2% | [2] -0.9% | [3] 29.4% | [4] -19.6% | [5] 3.65% | [6] 30.5%

CC(C)CCC(C)c1ccncc1 (stereo not given)
inactive: [1] 11.7% | [2] 0.4% | [3] -7.05% | [4] -6.5% | [5] 3.35% | [6] 0.45%

Clc1ccc(/C=C2/c3ccccc3-c3nc4ccccc4cc32)cc1
inactive: [1] -1.1% | [2] 24% | [3] 23.8% | [4] -24.9% | [5] -9.4% | [6] 6.85%

Cc1cc2c(=O)cc(-c3ccc(Cl)cc3Cl)oc2c(C(=O)O)c1C
inactive: [1] -19.6% | [2] 10.9% | [3] 9% | [4] 23.6% | [5] 11.6% | [6] 29.5%

CCOC(=O)/C(C#N)=C(\CC)c1ccccc1
inactive: [1] -8.5% | [2] -8.85% | [3] -3.85% | [4] -0.15% | [5] -8.85% | [6] -21.5%

CC(C)CC(NC(=O)C(Cc1ccccc1)NC(=O)CNC(=O)CN)C(=O)O (stereo not given) (H-GGFL-OH; configuration not given here)
inactive: [1] -1.55% | [2] -4.05% | [3] -11.4% | [4] -5.05% | [5] -1.9% | [6] -12.4%

— PubChem BioAssay (NCI)
